Bioassay records as filed in PubChem.
Only some compounds are listed: those with a hit (about 8% of all), similar ones and a draw of the others.
HT1080 IDH1KD tx: kills HT-1080 cells with IDH1 knockdown | HT-1080 IDH1 knockdown viability, ATP luminescence, 48 h | AID 686971 | 360,000 tested, 2% active | Potency, µM (doses to about 46.1 µM), for the others: at the highest dose activity, negative = toxicity, hits mostly cytotoxic;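 also: 0% = DMSO wells and -100% = cell-free medium wells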
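HT-1080-IDH1KD cells (IDH1 knocked down), 750/well in RPMI with 5% FBS, treated with compound 48 h at 37 degrees C. Viability by CellTiter-Glo luminescence, normalised to DMSO and no-cell wells; concentration-response curves classed.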
SW480 rereplic: induces DNA re-replication in SW480 colon adenocarcinoma cells; SW480 DNA re-replication, Hoechst DNA content imaging, 48 h; Potency, µM (titrated, usually from 46.1 µM), without a hit: at the top dose re-replication activation, usual class: activators; 340,000 tested, 1.8% active; AID 624297; also: % of control where 0% means no effect; nearly all actives have a fitted effect of over 55% in size
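Cells (250 per well) received 23 nL compound or DMSO by pin tool and were kept 48 hr at 37 C, 5% CO2. Nuclei were then stained with Hoechst for 40 min and scanned for DNA content.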
KB-3-1 cytotox: KB-3-1 parental cell cytotoxicity. AID 1347075. 400,000 tested, 1.4% active. Potency, µM (doses to about 46.1 µM), hits mostly cytotoxic. KB-3-1 viability, CellTiter-Glo ATP luminescence, 72 h; also: % is scaled to controls: 0 for no effect and ±100 for the full control effect; nearly all actives have a fitted effect of over 60% in size
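Parental KB-3-1 viability, qHTS format: 72 h compound exposure, 37 °C; CellTiter-Glo; media-only wells and DMSO plates as controls; concentration-effect fits on corrected data.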
HT1080NT lethal: kills 2HG-producing HT-1080-NT fibrosarcoma cells | HT-1080-NT fibrosarcoma viability, CellTiter-Glo ATP luminescence, 48 h | AID 686970 | Potency, µM (series often up to 46.1 µM), without a hit: top-dose activity, negative = less viability, most hits filed as cytotoxic | 360,000 tested, 1.6% active;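 also: NT is the 2HG producing partner of a matched IDH1 knockdown line; 0% = DMSO-treated cells and -100% = media-only wells without cells; nearly all actives have a fitted effect of over 55% in size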
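Fibrosarcoma NT cells, 750 per well in 5% FBS RPMI, were exposed to compound for 48 hours. Viability: CellTiter-Glo luminescence.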
MCF10A rereplic: DNA re-replication induction in MCF 10a cells; Potency, µM (series often up to 46.1 µM), for inactives: at the top dose activity, positive = re-replication, hits mostly activators; AID 624296; MCF 10A DNA re-replication, Hoechst nuclear intensity, 48 h; 350,000 tested, 2.9% active; also: % of control where 0% means no effect; nearly all actives have a fitted effect of over 50% in size
KB-V1 MDR tox: kills drug-selected multidrug resistant KB-V1 cells; KB-V1 MDR cells viability, CellTiter-Glo, 72 h; Potency, µM (highest dose often 46.1 µM), actives largely listed as cytotoxic; 400,000 tested, 3.4% active; also: % is scaled to controls: 0 for no effect and ±100 for the full control effect; nearly all actives have a fitted effect of over 60% in size
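Readout: CellTiter-Glo luminescence, 10 min after addition. Cells: KB-V1 MDR subline, 72 h at 37 degrees C with compound. Analysis: corrected, normalized data fitted to concentration-effect curves.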
* marks the source's active call; other numbers are inactive results; ! = not confirmed by another sample; [ ] = remark or other dose. Calls follow the shape of the dose curve; as a rule, active = well fitted curve in the direction sought with a large enough effect; inconclusive = small, poorly fitted or top-dose-only effect, or another doubt; inactive = no such curve, though single readings can be large; an effect the other way counts as inactive or inconclusive. Potency is read from the fitted curve at half-maximal effect.

How did Cc1ccc2sc(N(CCCN(C)C)C(=O)c3ccc(S(=O)(=O)N(C)C)cc3)nc2c1C do in these assays?
HT1080 IDH1KD tx: -11%; SW480 rereplic: 3%; KB-3-1 cytotox: inactive; HT1080NT lethal: -10%; MCF10A rereplic: 9%; KB-V1 MDR tox: inactive

Results for O=C1[C@H]2C(c3ccccc3)=NN(c3ccccc3)[C@H]2C(=O)N1c1ccccc1 ?
HT1080 IDH1KD tx: -6%; SW480 rereplic: -79%; KB-3-1 cytotox: inconclusive; HT1080NT lethal: -7%; MCF10A rereplic: 0.65µM*; KB-V1 MDR tox: inactive

How did O=C(CCS(=O)(=O)Cc1ccccc1)Nc1ncc([N+](=O)[O-])s1 do in these assays?
HT1080 IDH1KD tx: 18µM*; SW480 rereplic: 23µM*; KB-3-1 cytotox: inactive; HT1080NT lethal: -8%; MCF10A rereplic: inconclusive; KB-V1 MDR tox: inactive

Results for N/C(=N\OC(=O)COc1ccc(Cl)cc1Cl)c1ccncc1 ?
HT1080 IDH1KD tx: -4%; SW480 rereplic: -7%; KB-3-1 cytotox: inactive; HT1080NT lethal: 3%; MCF10A rereplic: -22%; KB-V1 MDR tox: inactive

What do the screens show for `O=C(CCNS(=O)(=O)c1cccc2nsnc12)NC1CCCc2ccccc21` (configuration not stated)?
HT1080 IDH1KD tx: -5%; SW480 rereplic: -1%; KB-3-1 cytotox: inactive; HT1080NT lethal: -9%; MCF10A rereplic: 2%; KB-V1 MDR tox: inactive

What do the screens show for `O=C(/C=C/NNC(=O)c1ccccc1)c1ccc([N+](=O)[O-])cc1`?
HT1080 IDH1KD tx: inconclusive; SW480 rereplic: inconclusive; KB-3-1 cytotox: inactive; HT1080NT lethal: inconclusive; MCF10A rereplic: 4%; KB-V1 MDR tox: inconclusive

What do the screens show for `CCOc1ccc(-c2[nH]ncc2-c2ccc(Cl)cc2)c(O)c1`?
HT1080 IDH1KD tx: 0%; SW480 rereplic: inconclusive; KB-3-1 cytotox: inactive; HT1080NT lethal: -14%; MCF10A rereplic: inconclusive; KB-V1 MDR tox: inactive

What do the screens show for `Cc1nonc1NC(=O)CSc1nc(C23CC4CC(CC(C4)C2)C3)nc2ccccc12`?
HT1080 IDH1KD tx: 3%; SW480 rereplic: inconclusive; KB-3-1 cytotox: inconclusive; HT1080NT lethal: -3%; MCF10A rereplic: 10µM*; KB-V1 MDR tox: inconclusive

Results for COC(=O)c1ccccc1NC(=O)N1CCc2ccc(NC(=O)c3ccccn3)cc2C1 ?
HT1080 IDH1KD tx: 2%; SW480 rereplic: 18µM*; KB-3-1 cytotox: inconclusive; HT1080NT lethal: -8%; MCF10A rereplic: -14%; KB-V1 MDR tox: inconclusive

How did O=C1Nc2c(c(=O)[nH]c(=O)n2-c2ccccc2)C(C(F)(F)F)(C(F)(F)F)N1 do in these assays?
HT1080 IDH1KD tx: 21%; SW480 rereplic: 2%; KB-3-1 cytotox: inconclusive; HT1080NT lethal: 3%; MCF10A rereplic: 11%; KB-V1 MDR tox: inactive

Results for CCNS(=O)(=O)c1ccc(CCC(=O)N2CCN(c3ccccc3F)CC2)cc1 ?
HT1080 IDH1KD tx: 2%; SW480 rereplic: 2%; KB-3-1 cytotox: inactive; HT1080NT lethal: 5%; MCF10A rereplic: 2%; KB-V1 MDR tox: inconclusive

Results for Clc1ccc(C2=NNC(=NCc3ccc4c(c3)OCO4)SC2)cc1 ?
HT1080 IDH1KD tx: 10%; SW480 rereplic: inconclusive; KB-3-1 cytotox: inconclusive; HT1080NT lethal: -2%; MCF10A rereplic: inconclusive; KB-V1 MDR tox: 21µM*

What do the screens show for `O=C1NC(Cc2c[nH]c3ccccc23)C(=O)N1Cc1ccc(CN2C(=O)NC(Cc3c[nH]c4ccccc34)C2=O)cc1` (configuration not stated)?
HT1080 IDH1KD tx: -13%; SW480 rereplic: 27%; KB-3-1 cytotox: inactive; HT1080NT lethal: -10%; MCF10A rereplic: 21µM*; KB-V1 MDR tox: inactive

How did CCOC(=O)N1CCN(Cc2nc3c(c(=O)n(C)c(=O)n3C)n2CCCc2ccccc2)CC1 do in these assays?
HT1080 IDH1KD tx: -4%; SW480 rereplic: 9%; KB-3-1 cytotox: inconclusive; HT1080NT lethal: -7%; MCF10A rereplic: -1%; KB-V1 MDR tox: 9.2µM*

How did Cc1cc(C)c(OCCOCCN2CCN(C)CC2)c(Cl)c1 do in these assays?
HT1080 IDH1KD tx: 3%; SW480 rereplic: -34%; KB-3-1 cytotox: inactive; HT1080NT lethal: -1%; MCF10A rereplic: 5.8µM*; KB-V1 MDR tox: inactive

What do the screens show for `COc1ccc(C(=O)NC(C)c2ccccc2)cc1Br` (configuration not stated)?
HT1080 IDH1KD tx: 2%; SW480 rereplic: 18%; KB-3-1 cytotox: inactive; HT1080NT lethal: -1%; MCF10A rereplic: -11%; KB-V1 MDR tox: inactive

What do the screens show for `O=C(Cn1c(-c2cccs2)cc2ccccc21)N1CCN(c2ccc(F)cc2)CC1`?
KB-3-1 cytotox: inactive; KB-V1 MDR tox: inactive

What do the screens show for `Oc1ccc(Cn2ccnc2)c2cccnc12`?
HT1080 IDH1KD tx: inconclusive; SW480 rereplic: inconclusive; KB-3-1 cytotox: inconclusive; HT1080NT lethal: inconclusive; MCF10A rereplic: 135%; KB-V1 MDR tox: inactive

Results for COc1ccc(C(NC(=O)C2CCN(CCCOc3ccccc3)CC2)c2ccccn2)cc1 (configuration not stated) ?
HT1080 IDH1KD tx: -1%; KB-3-1 cytotox: inactive; HT1080NT lethal: 4%; KB-V1 MDR tox: inactive

Results for CC(=O)Oc1cc(C)c(OC(C)=O)c2ccccc12 ?
SW480 rereplic: 27µM*; MCF10A rereplic: inconclusive

What do the screens show for `Cc1ccc(SCc2c(-c3ccccc3)nn(C)c2Cl)cc1`?
HT1080 IDH1KD tx: -20%; SW480 rereplic: -1%; KB-3-1 cytotox: inactive; HT1080NT lethal: -6%; MCF10A rereplic: 8.2µM*; KB-V1 MDR tox: inactive

Results for COc1cc2nc3n(c(=O)c2cc1OC)-c1cc2ccccc2cc1C(=O)NC3Cc1ccccc1 (configuration not stated) ?
HT1080 IDH1KD tx: -23%; KB-3-1 cytotox: inactive; HT1080NT lethal: -19%; KB-V1 MDR tox: inactive

What do the screens show for `CN(CC(=O)Nc1ccccc1C(F)(F)F)C(=O)COc1ccccc1Cc1ccccc1`?
HT1080 IDH1KD tx: -12%; SW480 rereplic: inconclusive; KB-3-1 cytotox: inactive; HT1080NT lethal: 7%; MCF10A rereplic: 11%; KB-V1 MDR tox: 8.2µM*

What do the screens show for `CCN(CC)S(=O)(=O)c1cccc(-c2nnc(SCCCC(=O)c3ccc(F)cc3)o2)c1`?
HT1080 IDH1KD tx: -16%; SW480 rereplic: -12%; KB-3-1 cytotox: inactive; HT1080NT lethal: -10%; MCF10A rereplic: 21%; KB-V1 MDR tox: 16µM*

What do the screens show for `COc1ccc2nc3sc(C(=O)N4CCN(c5ccccc5)CC4)cc3cc2c1`?
KB-3-1 cytotox: inactive; KB-V1 MDR tox: inactive

What do the screens show for `COc1ccc(N=Nc2ccc(O)c3ncccc23)cc1`?
HT1080 IDH1KD tx: 4.6µM*; SW480 rereplic: inconclusive; KB-3-1 cytotox: inactive; HT1080NT lethal: inconclusive; MCF10A rereplic: 20%; KB-V1 MDR tox: inactive

What do the screens show for `COc1ccc(/C=N/OCC(=O)Nc2ccc3c(c2)OCO3)c(OC)c1`?
HT1080 IDH1KD tx: -8%; SW480 rereplic: inconclusive; KB-3-1 cytotox: inactive; HT1080NT lethal: -7%; MCF10A rereplic: 0%; KB-V1 MDR tox: inconclusive

What do the screens show for `CN(Cc1ccccc1)S(=O)(=O)c1ccc(Cl)c(C(=O)N2CCC(C(N)=O)CC2)c1`?
HT1080 IDH1KD tx: 2%; SW480 rereplic: -1%; KB-3-1 cytotox: inactive; HT1080NT lethal: -1%; MCF10A rereplic: inconclusive; KB-V1 MDR tox: inactive
